The campaign covered roughly 2,500 compounds. About 360 (14%) were called active.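 Rule for the calls: active = signal-lowering compounds whose fitted half-maximal concentration AC50 is no higher than ten times their top tested concentration; inconclusive = flat curve with 30 to 70% inhibition, or poor fit; inactive = flat within 30%, signal increase, or AC50 above limit.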 Only a sample is shown.
assay: HRP/luminol detection interference without ALR, dose response, artefact control for ALR inhibitor project, biochemical, luminescence, no ALR or DTT, cherry-pick (AID 540356); details: HRP/H2O2 luminol luminescence counterscreen; series mostly up to 10 µM

| SMILES | AC50 |
| --- | --- |
| COc1ccc(C2CC(c3ccccc3)=NN2c2ccccc2)c(C(=O)O)c1OC (stereo not given) | inactive |
| O=C(CC(=O)N/N=C/c1ccc(O)cc1)N/N=C/c1ccc(O)cc1 | 2.72 µM (active) |
| Cc1nc(-c2cccc(N)c2)cs1 | inactive |
| N#CCC(=O)Nc1ccc(C(=O)NCc2cccc(Cl)c2)cc1 | inactive |
| COc1ccc(NC2c3ccccc3C(=O)N2c2cccnc2)cc1Cl (stereo not given) | inactive |
| C/C(=N\Nc1nc2ccccc2[nH]1)c1ccc2c(c1)OCO2 | inactive |
| Cc1ccc(-c2n[nH]c(=S)n2/N=C/c2c(C)[nH]n(-c3ccccc3)c2=O)cc1 | inactive |
| COc1ccc(CNc2nc3ccccc3n2C(C)C)c(O)c1 | inactive |
| CC1CC/C(=N/Nc2ccccc2)C(=O)N1 (stereo not given) | inactive |
| COc1ccc2nc(-c3ccc(N)cc3)[nH]c2c1 | inactive |
| Clc1ccc(/C=C/c2ncc3ccccn23)cc1 | inactive |
| C/C(=N\NC(=O)c1ccc(N/N=C(\C)c2ccncc2)cc1)c1ccncc1 | 7.62 µM (active) |
| CN(C)c1ccc(NC(=O)CN2CCN(S(=O)(=O)c3cc(Cl)ccc3Cl)CC2)cc1 | inactive |
| Nc1cccc(C(=O)Nc2ccc3nc(-c4cccnc4)[nH]c3c2)c1 | inactive |
| Cc1cc(C(=O)NNc2ccc(F)cc2)no1 | inactive |
| O=C(N/N=C/c1ccncc1)c1cccc(N/N=C/c2ccncc2)c1 | inactive |
| C=CCn1c(-c2cccc([N+](=O)[O-])c2)n[nH]c1=S | inactive |
| C/C(=N\NC(=O)c1csc2ccccc12)c1ccc(O)cc1 | inactive |
| O=C(O)Cn1cc(C(=S)N2CCCCC2)c2ccccc21 | inactive |
| Cc1cc(C)nc(NN2C(=O)/C(=C/c3ccc(O)cc3)SC2=S)n1 | inactive |
| Cc1ccc(C2C(C#N)=C(N)Oc3cc(N)ccc32)cc1 (stereo not given) | inactive |
| O=C(NNc1c2ccccc2nc2ccccc12)c1ccccc1O | inactive |
| Oc1ccc(/C=N/N=C/c2ccc(O)cc2)cc1 | inactive |
| COc1ccc(C)cc1NC(=O)c1cc2c(CO)cnc(C)c2oc1=N | inactive |
| CCc1ccc(CNc2ccc(N3CCN(C(C)=O)CC3)cc2)cc1 | inactive |

| SMILES | AC50 |
| --- | --- |
| O=C(O)C(c1ccccc1)N1C(=O)/C(=C\c2ccc(-c3cccc(Cl)c3)o2)SC1=S (stereo not given) | inactive |
| Cc1c(Cl)cccc1-n1c(-c2cccnc2)n[nH]c1=S | inactive |
| O=C(N/N=C\c1cccc(Cl)c1)c1ccc(Cn2cccn2)o1 | inactive |
| Oc1cccc(Nc2c3ccccc3nc3ccccc23)c1 | inactive |
| Brc1ccc(CN2CCN(c3ccccc3)CC2)o1 | inactive |
| COc1cc(/C=C2\SC(=Nc3ccccc3OC)NC2=O)ccc1O | inactive |
| N#Cc1cnn(-c2ccccc2)c1NC(=O)CN1CCN(c2ccccc2)CC1 | inactive |
| CC(=O)c1ccc(S(=O)(=O)Nc2cccc(S(=O)(=O)NC3=NCCC3)c2)cc1 | inactive |
| Cc1ccc(C2SCC(=O)N2c2ccccc2)cc1 (stereo not given) | inactive |
| Cc1nc(SCc2ccc(Cl)c(Cl)c2)ncc1C(=O)O | inactive |
| Cc1ccc(CS(=O)Cc2ccc(C(=O)N3CCN(c4ccccc4)CC3)o2)cc1 (stereo not given) | inactive |
| Cc1nnc2sc(SCc3cccc(Cl)c3)nn2c1=O | inactive |
| O=C(c1ccc2c(c1)OCO2)N1CCN(c2ccccc2)CC1 | inactive |
| COc1ccc(-n2c(-c3ccc(OC)c(OC)c3)n[nH]c2=S)cc1 | inactive |
| O=C(O)CCc1ccc(-c2cccs2)n1NC(=O)c1cccs1 | inactive |
| S=c1[nH]nc(-c2ccco2)n1C1CCCCC1 | inactive |
| Oc1cc2c(cc1O)C(c1ccccc1)CNCC2 (stereo not given) | 4.68 µM (active) |
| CCN(CCNC(=O)C1CCN(S(=O)(=O)c2cccc3nsnc23)CC1)c1ccccc1 | inactive |
| COc1cc(/C=N/NC(=O)c2cccc(NC(=O)c3ccccc3)c2)ccc1O | inactive |
| Cc1cccc(-n2c(-c3ccoc3C)n[nH]c2=S)c1 | inactive |
| Cc1cccc2nc(-c3cccnc3)c(Nc3ccccc3)n12 | inactive |
| Cc1ccc(NC(=O)CN(c2ccc3c(c2)OCO3)S(=O)(=O)c2c(C)n[nH]c2C)cc1 | inactive |
| CCN(CCCNC(=O)CNC(=O)Cn1cnc2ccccc2c1=O)c1ccccc1 | inactive |
| Cc1c(NS(=O)(=O)c2ccccc2)cc(Cl)c(O)c1C | inactive |
| O=c1cc(-c2ccccc2)[nH]c2[nH]n(-c3ccccc3)c(=O)c12 | inactive |

| SMILES | AC50 |
| --- | --- |
| CN(C)c1ccc(/C=N/NC(=O)CCC(=O)NCc2ccccc2)cc1 | inactive |
| O=C(Cc1ccccc1)NNc1c2ccccc2nc2ccccc12 | inactive |
| CCc1ccc(NCc2ccc(OC)c(Cn3ccnc3)c2)cc1 | inactive |
| Cc1cc(S(=O)(=O)N2CCN(c3ccccc3O)CC2)c(C)s1 | inactive |
| CC(=O)Oc1ccc(-c2cccc(C(=O)N(C)c3ccc(O)cc3)c2)cc1 | inactive |
| CN(C)c1ccc(-c2n[nH]c(=S)n2-c2ccccc2)cc1 | inactive |
| CC12CCC(C(=O)N/N=C/c3ccc(O)cc3)(OC1=O)C2(C)C (stereo not given) | 8.23 µM (active) |
| Cc1c(Cl)c(-c2n[nH]c(=S)n2-c2ccccc2)nn1C | inactive |
| Oc1ccc(/C=N/N=C/c2ccc(O)c(O)c2)cc1O | 2.39 µM (active) |
| COc1cc(CNc2ncc(-c3ccc(Cl)cc3)n2C)cc(OC)c1OC | inactive |
| Cc1ccc(-n2c(-c3ccc(Cl)cc3)n[nH]c2=S)c(C)c1 | inactive |
| O=C(O)c1ccc(Sc2nnc(-c3cccc(Br)c3)o2)c([N+](=O)[O-])c1 | inactive |
| CCN(CC)c1ccc(/C=N/NC(=O)CC(C)C)cc1 | inactive |
| COc1cc(/C=N/N2C(=O)C3C4C=CC(CC4)C3C2=O)ccc1O (stereo not given) | inactive |
| O=S(c1ccc2ccccc2c1)c1cnns1 (stereo not given) | inactive |
| C/C(=N\NC(=O)c1ccncc1)c1ccc(N(C)C)cc1 | inactive |
| S=c1[nH]nc(-c2cccc3ccccc23)n1-c1cccnc1 | inactive |
| COc1cc(OC)cc(C(=O)Nc2ccc(S(=O)(=O)Nc3cc(C)nc(C)n3)cc2)c1 | inactive |
| O=c1oc2ccccc2cc1-c1ccc(O)cc1 | inactive |
| S=c1[nH]nc(C2CCCCC2)n1/N=C/c1ccccn1 | inactive |
| Oc1ccccc1N1CCN(c2nnnn2-c2ccccc2)CC1 | inactive |
| CC(C)NS(=O)(=O)c1ccc2c(c1)NCC2 | inactive |
| CN(C)c1ccc(NC(=O)Nc2ccc3snnc3c2)cc1 | inactive |
| COc1cc(/C=N/N2CCCCC2)cc([N+](=O)[O-])c1O | inactive |
| O=C(Nc1nc(-c2ccccc2)ns1)c1cccs1 | inactive |

Source: PubChem BioAssay AID540356 (Broad Institute, 2011)
